Results reported in PMC11006913.
Where a chain is given by its changes, count along the chain named.

Experiments:
Assay in all cases: PBM; 200 nM protein, PBS
Conditions in all cases: dsDNA, one strand shown
SIX6 [1] = target: T1, SIX6 (Homo sapiens, UniProt O95475 114-200, L167I)
T1 sequence: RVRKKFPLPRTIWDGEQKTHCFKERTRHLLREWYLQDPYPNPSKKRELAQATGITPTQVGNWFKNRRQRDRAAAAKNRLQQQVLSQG

SIX6 [2] = target: T2, SIX6 (Homo sapiens, UniProt O95475 114-200, L143V)
T2 sequence: T1 sequence with L30V, I54L

SIX6 [3] = target: T3, SIX6 (Homo sapiens, UniProt O95475 114-200, H141N)
T3 sequence: T1 sequence with H28N, I54L

SIX6 [4] = target: T4, SIX6 (Homo sapiens, UniProt O95475 114-200, T165P)
T4 sequence: T1 sequence with T52P, I54L

SIX6 [5] = target: T5, SIX6 (Homo sapiens, UniProt O95475 114-200, L167M)
T5 sequence: T1 sequence with I54M

SIX6 [6] = target: T6, SIX6 (Homo sapiens, UniProt O95475 114-200, L143M)
T6 sequence: T1 sequence with L30M, I54L

SIX6 [7] = target: T7, SIX6 (Homo sapiens, UniProt O95475 114-200, L143I)
T7 sequence: T1 sequence with L30I, I54L

SIX6 [8] = target: T8, SIX6 (Homo sapiens, UniProt O95475 114-200, T165G)
T8 sequence: T1 sequence with T52G, I54L

SIX6 [9] = target: T9, SIX6 (Homo sapiens, UniProt O95475 114-200, T139Q)
T9 sequence: T1 sequence with T26Q, I54L

SIX6 [10] = target: T10, SIX6 (Homo sapiens, UniProt O95475 114-200, T165A)
T10 sequence: T1 sequence with T52A, I54L

SIX6 [11] = target: T11, SIX6 (Homo sapiens, UniProt O95475 114-200, L167V)
T11 sequence: T1 sequence with I54V

SIX6 [12] = target: T12, SIX6 (Homo sapiens, UniProt O95475 114-200)
T12 sequence: T1 sequence with I54L

SIX6 [13] = target: T13, SIX6 (Homo sapiens, UniProt O95475 114-200, T165I)
T13 sequence: T1 sequence with T52I, I54L

NKX3-2 [14] = target: NKX3-2 (Homo sapiens, UniProt P78367 192-278, P234S)
NKX3-2 (Homo sapiens, UniProt P78367 192-278, P234S), sequence (P78367 192-278 P234S): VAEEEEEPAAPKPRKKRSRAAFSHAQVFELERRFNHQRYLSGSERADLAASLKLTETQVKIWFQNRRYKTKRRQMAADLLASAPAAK

NKX3-2 [15] = target: NKX3-2 (Homo sapiens, UniProt P78367 192-278)
NKX3-2 (Homo sapiens, UniProt P78367 192-278), sequence (P78367 192-278): as the sequence (P78367 192-278 P234S) above, with S43P counted along it

Sequence	binding signal (SIX6 [1])	binding signal (SIX6 [2])	binding signal (SIX6 [3])	binding signal (SIX6 [4])	binding signal (SIX6 [5])	binding signal (SIX6 [6])	binding signal (SIX6 [7])	binding signal (SIX6 [8])	binding signal (SIX6 [9])	binding signal (SIX6 [10])	binding signal (SIX6 [11])	binding signal (SIX6 [12])	binding signal (SIX6 [13])	binding signal (NKX3-2 [14])	binding signal (NKX3-2 [15])
ACGATATC	11.1 upbm affinity estimate (log intensity, higher = more binding, comparable within an allelic series)	10.2 upbm affinity estimate (log intensity, higher = more binding, comparable within an allelic series)	11.1 upbm affinity estimate (log intensity, higher = more binding, comparable within an allelic series)	9.76 upbm affinity estimate (log intensity, higher = more binding, comparable within an allelic series)	10.6 upbm affinity estimate (log intensity, higher = more binding, comparable within an allelic series)	11 upbm affinity estimate (log intensity, higher = more binding, comparable within an allelic series)	10.3 upbm affinity estimate (log intensity, higher = more binding, comparable within an allelic series)	11.3 upbm affinity estimate (log intensity, higher = more binding, comparable within an allelic series)	11.2 upbm affinity estimate (log intensity, higher = more binding, comparable within an allelic series)	11 upbm affinity estimate (log intensity, higher = more binding, comparable within an allelic series)	10.9 upbm affinity estimate (log intensity, higher = more binding, comparable within an allelic series)	10.9 upbm affinity estimate (log intensity, higher = more binding, comparable within an allelic series)	10.8 upbm affinity estimate (log intensity, higher = more binding, comparable within an allelic series)	–	–
TATCATCA	10.9 upbm affinity estimate (log intensity, higher = more binding, comparable within an allelic series)	10.3 upbm affinity estimate (log intensity, higher = more binding, comparable within an allelic series)	10.8 upbm affinity estimate (log intensity, higher = more binding, comparable within an allelic series)	9.94 upbm affinity estimate (log intensity, higher = more binding, comparable within an allelic series)	10.5 upbm affinity estimate (log intensity, higher = more binding, comparable within an allelic series)	10.8 upbm affinity estimate (log intensity, higher = more binding, comparable within an allelic series)	10.2 upbm affinity estimate (log intensity, higher = more binding, comparable within an allelic series)	10.8 upbm affinity estimate (log intensity, higher = more binding, comparable within an allelic series)	10.9 upbm affinity estimate (log intensity, higher = more binding, comparable within an allelic series)	10.8 upbm affinity estimate (log intensity, higher = more binding, comparable within an allelic series)	10.6 upbm affinity estimate (log intensity, higher = more binding, comparable within an allelic series)	10.7 upbm affinity estimate (log intensity, higher = more binding, comparable within an allelic series)	10.7 upbm affinity estimate (log intensity, higher = more binding, comparable within an allelic series)	–	–
ATATCCCC	10.9 upbm affinity estimate (log intensity, higher = more binding, comparable within an allelic series)	10.3 upbm affinity estimate (log intensity, higher = more binding, comparable within an allelic series)	10.9 upbm affinity estimate (log intensity, higher = more binding, comparable within an allelic series)	9.7 upbm affinity estimate (log intensity, higher = more binding, comparable within an allelic series)	10.9 upbm affinity estimate (log intensity, higher = more binding, comparable within an allelic series)	10.9 upbm affinity estimate (log intensity, higher = more binding, comparable within an allelic series)	10.3 upbm affinity estimate (log intensity, higher = more binding, comparable within an allelic series)	10.9 upbm affinity estimate (log intensity, higher = more binding, comparable within an allelic series)	10.9 upbm affinity estimate (log intensity, higher = more binding, comparable within an allelic series)	10.8 upbm affinity estimate (log intensity, higher = more binding, comparable within an allelic series)	10.7 upbm affinity estimate (log intensity, higher = more binding, comparable within an allelic series)	10.9 upbm affinity estimate (log intensity, higher = more binding, comparable within an allelic series)	10.9 upbm affinity estimate (log intensity, higher = more binding, comparable within an allelic series)	–	–
TGATATCA	11.6 upbm affinity estimate (log intensity, higher = more binding, comparable within an allelic series)	10.5 upbm affinity estimate (log intensity, higher = more binding, comparable within an allelic series)	11.6 upbm affinity estimate (log intensity, higher = more binding, comparable within an allelic series)	9.86 upbm affinity estimate (log intensity, higher = more binding, comparable within an allelic series)	11 upbm affinity estimate (log intensity, higher = more binding, comparable within an allelic series)	11.4 upbm affinity estimate (log intensity, higher = more binding, comparable within an allelic series)	10.5 upbm affinity estimate (log intensity, higher = more binding, comparable within an allelic series)	11.6 upbm affinity estimate (log intensity, higher = more binding, comparable within an allelic series)	11.6 upbm affinity estimate (log intensity, higher = more binding, comparable within an allelic series)	11.6 upbm affinity estimate (log intensity, higher = more binding, comparable within an allelic series)	11.6 upbm affinity estimate (log intensity, higher = more binding, comparable within an allelic series)	11.3 upbm affinity estimate (log intensity, higher = more binding, comparable within an allelic series)	11.4 upbm affinity estimate (log intensity, higher = more binding, comparable within an allelic series)	–	–
ACATATCA	11.3 upbm affinity estimate (log intensity, higher = more binding, comparable within an allelic series)	10.4 upbm affinity estimate (log intensity, higher = more binding, comparable within an allelic series)	11.3 upbm affinity estimate (log intensity, higher = more binding, comparable within an allelic series)	9.99 upbm affinity estimate (log intensity, higher = more binding, comparable within an allelic series)	10.7 upbm affinity estimate (log intensity, higher = more binding, comparable within an allelic series)	11.1 upbm affinity estimate (log intensity, higher = more binding, comparable within an allelic series)	10.4 upbm affinity estimate (log intensity, higher = more binding, comparable within an allelic series)	11.3 upbm affinity estimate (log intensity, higher = more binding, comparable within an allelic series)	11.3 upbm affinity estimate (log intensity, higher = more binding, comparable within an allelic series)	11.2 upbm affinity estimate (log intensity, higher = more binding, comparable within an allelic series)	11.1 upbm affinity estimate (log intensity, higher = more binding, comparable within an allelic series)	11.1 upbm affinity estimate (log intensity, higher = more binding, comparable within an allelic series)	11.1 upbm affinity estimate (log intensity, higher = more binding, comparable within an allelic series)	–	–
GATCCGGA	10.4 upbm affinity estimate (log intensity, higher = more binding, comparable within an allelic series)	9.71 upbm affinity estimate (log intensity, higher = more binding, comparable within an allelic series)	10.2 upbm affinity estimate (log intensity, higher = more binding, comparable within an allelic series)	9.25 upbm affinity estimate (log intensity, higher = more binding, comparable within an allelic series)	–	–	9.87 upbm affinity estimate (log intensity, higher = more binding, comparable within an allelic series)	10.4 upbm affinity estimate (log intensity, higher = more binding, comparable within an allelic series)	10.7 upbm affinity estimate (log intensity, higher = more binding, comparable within an allelic series)	10.3 upbm affinity estimate (log intensity, higher = more binding, comparable within an allelic series)	10.3 upbm affinity estimate (log intensity, higher = more binding, comparable within an allelic series)	10.4 upbm affinity estimate (log intensity, higher = more binding, comparable within an allelic series)	10.2 upbm affinity estimate (log intensity, higher = more binding, comparable within an allelic series)	–	–
CTGGCGCC	8.88 upbm affinity estimate (log intensity, higher = more binding, comparable within an allelic series)	8.96 upbm affinity estimate (log intensity, higher = more binding, comparable within an allelic series)	8.82 upbm affinity estimate (log intensity, higher = more binding, comparable within an allelic series)	9.1 upbm affinity estimate (log intensity, higher = more binding, comparable within an allelic series)	8.85 upbm affinity estimate (log intensity, higher = more binding, comparable within an allelic series)	8.93 upbm affinity estimate (log intensity, higher = more binding, comparable within an allelic series)	8.9 upbm affinity estimate (log intensity, higher = more binding, comparable within an allelic series)	8.9 upbm affinity estimate (log intensity, higher = more binding, comparable within an allelic series)	8.85 upbm affinity estimate (log intensity, higher = more binding, comparable within an allelic series)	8.87 upbm affinity estimate (log intensity, higher = more binding, comparable within an allelic series)	8.8 upbm affinity estimate (log intensity, higher = more binding, comparable within an allelic series)	8.82 upbm affinity estimate (log intensity, higher = more binding, comparable within an allelic series)	8.87 upbm affinity estimate (log intensity, higher = more binding, comparable within an allelic series)	10.6 upbm affinity estimate (log intensity, higher = more binding, comparable within an allelic series)	10.5 upbm affinity estimate (log intensity, higher = more binding, comparable within an allelic series)
CGTATCAA	11.1 upbm affinity estimate (log intensity, higher = more binding, comparable within an allelic series)	10.2 upbm affinity estimate (log intensity, higher = more binding, comparable within an allelic series)	11.2 upbm affinity estimate (log intensity, higher = more binding, comparable within an allelic series)	9.64 upbm affinity estimate (log intensity, higher = more binding, comparable within an allelic series)	10.6 upbm affinity estimate (log intensity, higher = more binding, comparable within an allelic series)	11.1 upbm affinity estimate (log intensity, higher = more binding, comparable within an allelic series)	10.3 upbm affinity estimate (log intensity, higher = more binding, comparable within an allelic series)	11.1 upbm affinity estimate (log intensity, higher = more binding, comparable within an allelic series)	11 upbm affinity estimate (log intensity, higher = more binding, comparable within an allelic series)	11.1 upbm affinity estimate (log intensity, higher = more binding, comparable within an allelic series)	10.9 upbm affinity estimate (log intensity, higher = more binding, comparable within an allelic series)	10.9 upbm affinity estimate (log intensity, higher = more binding, comparable within an allelic series)	11 upbm affinity estimate (log intensity, higher = more binding, comparable within an allelic series)	–	–
ACGGGCGG	8.9 upbm affinity estimate (log intensity, higher = more binding, comparable within an allelic series)	8.8 upbm affinity estimate (log intensity, higher = more binding, comparable within an allelic series)	8.96 upbm affinity estimate (log intensity, higher = more binding, comparable within an allelic series)	8.88 upbm affinity estimate (log intensity, higher = more binding, comparable within an allelic series)	8.9 upbm affinity estimate (log intensity, higher = more binding, comparable within an allelic series)	8.96 upbm affinity estimate (log intensity, higher = more binding, comparable within an allelic series)	8.91 upbm affinity estimate (log intensity, higher = more binding, comparable within an allelic series)	9.03 upbm affinity estimate (log intensity, higher = more binding, comparable within an allelic series)	9.17 upbm affinity estimate (log intensity, higher = more binding, comparable within an allelic series)	9.02 upbm affinity estimate (log intensity, higher = more binding, comparable within an allelic series)	8.77 upbm affinity estimate (log intensity, higher = more binding, comparable within an allelic series)	8.94 upbm affinity estimate (log intensity, higher = more binding, comparable within an allelic series)	8.98 upbm affinity estimate (log intensity, higher = more binding, comparable within an allelic series)	–	–
GATATCCC	11.1 upbm affinity estimate (log intensity, higher = more binding, comparable within an allelic series)	10.2 upbm affinity estimate (log intensity, higher = more binding, comparable within an allelic series)	11.1 upbm affinity estimate (log intensity, higher = more binding, comparable within an allelic series)	9.49 upbm affinity estimate (log intensity, higher = more binding, comparable within an allelic series)	10.8 upbm affinity estimate (log intensity, higher = more binding, comparable within an allelic series)	11 upbm affinity estimate (log intensity, higher = more binding, comparable within an allelic series)	10.2 upbm affinity estimate (log intensity, higher = more binding, comparable within an allelic series)	11.2 upbm affinity estimate (log intensity, higher = more binding, comparable within an allelic series)	11.1 upbm affinity estimate (log intensity, higher = more binding, comparable within an allelic series)	11 upbm affinity estimate (log intensity, higher = more binding, comparable within an allelic series)	11 upbm affinity estimate (log intensity, higher = more binding, comparable within an allelic series)	11 upbm affinity estimate (log intensity, higher = more binding, comparable within an allelic series)	11 upbm affinity estimate (log intensity, higher = more binding, comparable within an allelic series)	–	–
GATGATAC	11.4 upbm affinity estimate (log intensity, higher = more binding, comparable within an allelic series)	10.4 upbm affinity estimate (log intensity, higher = more binding, comparable within an allelic series)	11.3 upbm affinity estimate (log intensity, higher = more binding, comparable within an allelic series)	9.55 upbm affinity estimate (log intensity, higher = more binding, comparable within an allelic series)	10.7 upbm affinity estimate (log intensity, higher = more binding, comparable within an allelic series)	11.1 upbm affinity estimate (log intensity, higher = more binding, comparable within an allelic series)	10.5 upbm affinity estimate (log intensity, higher = more binding, comparable within an allelic series)	11.4 upbm affinity estimate (log intensity, higher = more binding, comparable within an allelic series)	11.3 upbm affinity estimate (log intensity, higher = more binding, comparable within an allelic series)	11.2 upbm affinity estimate (log intensity, higher = more binding, comparable within an allelic series)	11.2 upbm affinity estimate (log intensity, higher = more binding, comparable within an allelic series)	11.1 upbm affinity estimate (log intensity, higher = more binding, comparable within an allelic series)	11.1 upbm affinity estimate (log intensity, higher = more binding, comparable within an allelic series)	–	–
